The record followed here is PubChem BioAssay.

A short description of the first experiment: viability loss with induced miR-34 in A549 – imaging, A549 dox-inducible miR-34, nuclei and caspase counts, primary screen (AID 1347080). Further: test concentration not given here. The settings on record: A549 miR-34 inducible, Hoechst nuclei count, 48 h; measured here: total cells with miR-34 induction; stronger effect = lower value.
`O=C(O)CCC/C=C\CC1C(=O)C[C@@H](O)[C@@H]1/C=C/[C@@H](O)COc1ccccc1` (stereo not given in full) gave a cell count of 5400.

The compound `CCCCCCCCCSCCCCCCCC(=O)O` gave a cell count of 5310.

For `CCCCC[C@H](O)/C=C/[C@H]1[C@H](O)CC(=O)[C@H]1C/C=C\CCCC(=O)OC(C)C`, the cell count is 5550.

`NC(=Nc1ccc(F)cc1)NO` came in with a cell count of 5540.

Turning to `OC[C@H]1O[C@H](O[C@H]2[C@H](O)[C@@H](O)[C@H](O)O[C@@H]2CO)[C@H](O)[C@@H](O)[C@@H]1O`, the cell count amounted to 8780.

In turn, `COc1ccc(/C=C/c2ccccc2F)cc1` yielded a cell count of 5810.

With `CCCOCCCCCCCCCC(=O)O`, the cell count came to 6150.

Compound `Cn1c([N+](=O)[O-])cc[n+]1C` displayed a cell count of 8620.

In the case of `CC\C=C/C=C/C=C/C=C\CCCCCCCC(=O)O`, the cell count worked out at 4740.

As to `CC(C)(C)OC(=O)Nc1cccc2[nH]ccc12`, the cell count was 4970.

`C[C@]12CC[C@@H]3c4cc(O)c(O)cc4CC[C@H]3[C@@H]1CC[C@@H]2O` showed a cell count of 5010.

`CC(C)(C)C(=O)Nc1ccccc1` had a cell count of 5080.

For the compound `O=C(O)CCCCCCCCCCCNC(=O)NC12CC3CC(CC(C3)C1)C2`, the cell count was 5310.

With `CCCCC/C=C\C/C=C\C/C=C\C/C=C\CCCC(=O)Oc1ccc2ccc(=O)oc2c1`, the cell count was 5890.

Regarding `CCCCCNC1=C(c2cn(C)c3ccccc23)C(=O)N(C)C1=O`, the cell count stood at 6020.

With `CCCCC[C@H](O)/C=C/[C@H]1OC(O)C[C@H](O)[C@@H]1CCCCCCC(=O)O` (stereo not given in full), the cell count worked out at 5640.

In the case of `CCCCCCCCCCCCCCCNC(=O)C1CCCCC1`, the cell count was 6830.

Compound `C[C@@H](O)CCC[C@@H](O)/C=C/[C@@H]1[C@@H](CCCCCCC(=O)O)[C@@H](O)C[C@H]1O` showed a cell count of 5220.

`CCCCC[C@H](O)/C=C/[C@@H]1c2cc(CCCCC(=O)O)n(-c3ccccc3)c2C[C@H]1O` came in with a cell count of 6340.

`CCCCCCCCCC(=O)N[C@@H](CN1CCOCC1)[C@@H](O)c1ccccc1` had a cell count of 5480.

As for `CCCCCCCCCCCCCCCCOC[C@H](COP(=O)([O-])OCC[N+](C)(C)C)SC(C)=O`, the cell count stood at 4720.

Compound `CCCCC/C=C\C/C=C\C/C=C\CCCCCCC(=O)OCC` yielded a cell count of 6480.

Consider `CCCCC[C@H](O)/C=C/[C@@H]1[C@@H](CCCCCCCO)[C@@H](O)C[C@H]1O`, for which the cell count came to 5540.

The compound `CCCCCCCCCCCC(=O)O` registered a cell count of 5910.

Regarding `N#Cc1cc2c(OCC(O)CN3CCN(C(c4ccccc4)c4ccccc4)CC3)cccc2[nH]1` (stereo not given), the cell count amounted to 1480.

On to `CCCCCC/C=C/C=C\CCCCCCCC(=O)O`, for which the cell count is 5840.

In turn, `CC/C=C\C/C=C\C/C=C\CCCCCCCC(=O)NCCO` showed a cell count of 5950.

The compound `CC(C)OC(=O)CCC/C=C\C[C@@H]1[C@@H](/C=C/[C@H](O)CCc2ccccc2)[C@H](O)C[C@@H]1O` returned a cell count of 6060.

For the compound `CCCCC/C=C\C/C=C\CCCCCCCC(=O)O[C@H](COC(=O)CCCCCCCCCCCCCCC)COP(=O)(O)OCCN`, the cell count was found to be 4540.

`COc1ccc2cc(C(C#N)OC(=O)CC3OC3c3ccccc3)ccc2c1` (stereo not given): the cell count is 5490.

With `O=C1C(c2ccccc2)N(c2ccc(Br)cc2)C(=O)N1c1ccc(Br)cc1` (stereo not given), the cell count turned out to be 5960.

In turn, `CC(CN1CCC(n2c(=O)[nH]c3cc(Cl)ccc32)CC1)NC(=O)c1ccc2ccccc2c1` (stereo not given) came in with a cell count of 5810.

As to `CCCCC[C@H](O)/C=C/[C@@H]1[C@H](CCCCCCC(=O)O)[C@@H](O)C[C@H]1O`, the cell count was 6250.

In the case of `NC(=O)c1cccc(-c2cccc(OC(=O)NCCCCCCc3ccccc3)c2)c1`, the cell count worked out at 5110.

As to `O=C(O)CCCCCC[C@H]1C(=O)C[C@@H](O)[C@@H]1/C=C/[C@@H](O)Cc1ccccc1`, the cell count was 5710.

`CN(C)C(=O)CCSC(SCCC(=O)O)c1cccc(/C=C/c2ccc3ccc(Cl)cc3n2)c1` (stereo not given): the cell count turned out to be 5360.

As for `CCCCC/C=C/C=C1/C=CC(=O)[C@@H]1C/C=C\CCCC(=O)O`, the cell count came to 5680.

The compound `O=C(O)CCC/C=C\C[C@H]1C(=O)C[C@@H](O)[C@@H]1/C=C/[C@@H](O)Cc1ccccc1` displayed a cell count of 5810.

For the compound `CCCCC[C@H](O)/C=C/[C@@H]1[C@@H](CCCCCCC(=O)O)[C@H](O)C[C@@H]1O`, the cell count turned out to be 6220.

In the case of `CCCCCCCCCCCCCCCC(=O)OC[C@H](COP(=O)([O-])OCC[N+](C)(C)C)OC(=O)CCCC(=O)/C=C/C(=O)O`, the cell count worked out at 5760.

Still in this experiment, the particulars now being: A549 miR-34 inducible, Hoechst nuclei count, 48 h; measured here: total cells without miR-34 induction.
Regarding `O=C(O)CCC/C=C\CC1C(=O)C[C@@H](O)[C@@H]1/C=C/[C@@H](O)COc1ccccc1` (stereo not given in full), the cell count was 6220.

`CCCCCCCCCSCCCCCCCC(=O)O` showed a cell count of 5640.

For `CCCCC[C@H](O)/C=C/[C@H]1[C@H](O)CC(=O)[C@H]1C/C=C\CCCC(=O)OC(C)C`, the cell count worked out at 5820.

In turn, `NC(=Nc1ccc(F)cc1)NO` showed a cell count of 5470.

As to `OC[C@H]1O[C@H](O[C@H]2[C@H](O)[C@@H](O)[C@H](O)O[C@@H]2CO)[C@H](O)[C@@H](O)[C@@H]1O`, the cell count came to 8870.

For the compound `COc1ccc(/C=C/c2ccccc2F)cc1`, the cell count worked out at 6700.

Compound `CCCOCCCCCCCCCC(=O)O` registered a cell count of 6040.

Compound `Cn1c([N+](=O)[O-])cc[n+]1C` registered a cell count of 9670.

In the case of `CC\C=C/C=C/C=C/C=C\CCCCCCCC(=O)O`, the cell count was determined as 5410.

Regarding `CC(C)(C)OC(=O)Nc1cccc2[nH]ccc12`, the cell count came to 5440.

The compound `C[C@]12CC[C@@H]3c4cc(O)c(O)cc4CC[C@H]3[C@@H]1CC[C@@H]2O` displayed a cell count of 5920.

The compound `CC(C)(C)C(=O)Nc1ccccc1` came in with a cell count of 5670.

As to `O=C(O)CCCCCCCCCCCNC(=O)NC12CC3CC(CC(C3)C1)C2`, the cell count amounted to 5470.

`CCCCC/C=C\C/C=C\C/C=C\C/C=C\CCCC(=O)Oc1ccc2ccc(=O)oc2c1` displayed a cell count of 6270.

As for `CCCCCNC1=C(c2cn(C)c3ccccc23)C(=O)N(C)C1=O`, the cell count was 6140.

Consider `CCCCC[C@H](O)/C=C/[C@H]1OC(O)C[C@H](O)[C@@H]1CCCCCCC(=O)O` (stereo not given in full), for which the cell count is 5470.

Regarding `CCCCCCCCCCCCCCCNC(=O)C1CCCCC1`, the cell count was found to be 6070.

Compound `C[C@@H](O)CCC[C@@H](O)/C=C/[C@@H]1[C@@H](CCCCCCC(=O)O)[C@@H](O)C[C@H]1O` gave a cell count of 5940.

On to `CCCCC[C@H](O)/C=C/[C@@H]1c2cc(CCCCC(=O)O)n(-c3ccccc3)c2C[C@H]1O`, for which the cell count came out at 6620.

Compound `CCCCCCCCCC(=O)N[C@@H](CN1CCOCC1)[C@@H](O)c1ccccc1` gave a cell count of 5940.

`CCCCCCCCCCCCCCCCOC[C@H](COP(=O)([O-])OCC[N+](C)(C)C)SC(C)=O`: the cell count was determined as 5130.

`CCCCC/C=C\C/C=C\C/C=C\CCCCCCC(=O)OCC` came in with a cell count of 6160.

Compound `CCCCC[C@H](O)/C=C/[C@@H]1[C@@H](CCCCCCCO)[C@@H](O)C[C@H]1O` yielded a cell count of 6010.

`CCCCCCCCCCCC(=O)O` yielded a cell count of 5870.

As to `N#Cc1cc2c(OCC(O)CN3CCN(C(c4ccccc4)c4ccccc4)CC3)cccc2[nH]1` (stereo not given), the cell count was found to be 1550.

In the case of `CCCCCC/C=C/C=C\CCCCCCCC(=O)O`, the cell count was determined as 5920.

As for `CC/C=C\C/C=C\C/C=C\CCCCCCCC(=O)NCCO`, the cell count worked out at 5670.

On to `CC(C)OC(=O)CCC/C=C\C[C@@H]1[C@@H](/C=C/[C@H](O)CCc2ccccc2)[C@H](O)C[C@@H]1O`, for which the cell count worked out at 6410.

`CCCCC/C=C\C/C=C\CCCCCCCC(=O)O[C@H](COC(=O)CCCCCCCCCCCCCCC)COP(=O)(O)OCCN`: the cell count was determined as 5760.

Regarding `COc1ccc2cc(C(C#N)OC(=O)CC3OC3c3ccccc3)ccc2c1` (stereo not given), the cell count amounted to 6040.

Turning to `O=C1C(c2ccccc2)N(c2ccc(Br)cc2)C(=O)N1c1ccc(Br)cc1` (stereo not given), the cell count is 6370.

Compound `CC(CN1CCC(n2c(=O)[nH]c3cc(Cl)ccc32)CC1)NC(=O)c1ccc2ccccc2c1` (stereo not given) showed a cell count of 5380.

Take `CCCCC[C@H](O)/C=C/[C@@H]1[C@H](CCCCCCC(=O)O)[C@@H](O)C[C@H]1O`: the cell count was 6530.

On to `NC(=O)c1cccc(-c2cccc(OC(=O)NCCCCCCc3ccccc3)c2)c1`, for which the cell count was 5650.

`O=C(O)CCCCCC[C@H]1C(=O)C[C@@H](O)[C@@H]1/C=C/[C@@H](O)Cc1ccccc1` returned a cell count of 5540.

In turn, `CN(C)C(=O)CCSC(SCCC(=O)O)c1cccc(/C=C/c2ccc3ccc(Cl)cc3n2)c1` (stereo not given) returned a cell count of 5340.

Turning to `CCCCC/C=C/C=C1/C=CC(=O)[C@@H]1C/C=C\CCCC(=O)O`, the cell count amounted to 5960.

For `O=C(O)CCC/C=C\C[C@H]1C(=O)C[C@@H](O)[C@@H]1/C=C/[C@@H](O)Cc1ccccc1`, the cell count was found to be 5900.

`CCCCC[C@H](O)/C=C/[C@@H]1[C@@H](CCCCCCC(=O)O)[C@H](O)C[C@@H]1O` registered a cell count of 6350.

In turn, `CCCCCCCCCCCCCCCC(=O)OC[C@H](COP(=O)([O-])OCC[N+](C)(C)C)OC(=O)CCCC(=O)/C=C/C(=O)O` yielded a cell count of 5760.
